Results: PubChem BioAssay AID2289 (National Center for Advancing Translational Sciences (NCATS), 2010)
Among all 340,000 compounds or so, about 3,300 (0.97%) were called active. Roughly 9% stayed inconclusive and do not appear here. Calls come from the whole dose curve; as a rule, active = well fitted inhibition curve with a large enough effect; inconclusive = small, poorly fitted or top-dose-only effect, or effect the other way; inactive = flat fitted curve, though single readings scatter. The list shows a part of the results.

assay: qHTS Assay for Modulators of miRNAs and/or Inhibitors of miR-21; conditions: HeLa miR-21-FLuc reporter, luciferase luminescence, 48 h; actives lower the signal; note: nearly all actives have a fitted effect of over 55% in size
Summary of the method: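 HeLa cells stably expressing CMV-driven firefly luciferase with a downstream miR-21 binding sequence, endogenously expressing miR-21, were treated with titrations (up to about 40uM final) for 48 hours at 37 degree Celsius. Luciferase luminescence was read after lysis.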
Potency is the fitted concentration of half-maximal effect.

Potency, active:
COc1ccc(C2CC(=O)N(C)c3ccccc3S2)cc1OC (stereo not drawn) 18.5 µM
Cc1c(C)n(CCc2ccccc2)c2ncnc(NCCO)c12 4.14 µM
CC(=O)Nc1cc(C(=O)OCC(=O)c2ccc(C)cc2)ccc1C 10.4 µM
O=C(NC12CC3CC(CC(C3)C1)C2)c1ccc(-c2ccc(Br)cc2)o1 7.36 µM
COc1ccccc1-c1cnn2c(N3CCOCC3)cc(C)nc12 14.7 µM
Cc1ccc(NC(=O)Nc2ccc3c(c2)nc(C)n3C)cc1C 1.17 µM
CC(=O)Nc1ccc2nc(-c3cccs3)[nH]c2c1 9.27 µM
CC(=O)c1ccc(NC(=O)c2cc(Cl)sc2Cl)cc1 1.47 µM
C#CCNC(=O)/C=C/c1ccc(C)cc1 8.26 µM
Cc1cc(C(=O)N/N=C/c2c(C)nn(-c3ccccc3)c2C)c(C)o1 8.26 µM
Cc1nnsc1C(=O)NNc1ccc(C(C)C)cc1 13.1 µM
COC(=O)c1sccc1N/N=C/c1ccc(OC)c(OC)c1OC 6.56 µM
CCCCNC(=O)N(C)c1nc2ccccc2s1 8.26 µM
O=C(NC1CCCCC1)c1ccc(-c2ccccc2[N+](=O)[O-])o1 1.17 µM
Nc1nc2sc3c(c2c(=O)s1)CCCC3 16.5 µM
Cn1nc(NC(=O)C(F)(F)F)c2ncc(-c3ccc(Cl)cc3)nc21 9.27 µM
CCc1ccc(C2=NN(C(C)=O)C(c3ccco3)C2)cc1 (stereo not drawn) 2.33 µM
COc1ccc(-c2csc(NCc3ccco3)n2)cc1C 5.85 µM
Cc1nc2ccccc2c(=O)n1/N=C/c1ccccc1Cl 6.56 µM
O=C(Nc1ccc2oc(-c3ccccc3Cl)nc2c1)c1ncn[nH]1 0.927 µM
ClC1(Cl)CC1CSc1nc2ccccc2[nH]1 (stereo not drawn) 14.7 µM
O=C(NC(=S)Nc1ccc(Br)cn1)c1cccs1 0.521 µM
CN1CCN(c2ccc(NC(=O)c3cc4ccccc4o3)cc2)CC1 0.927 µM
CC(=O)c1ccc(NS(=O)(=O)c2cccc(C)c2)cc1 11.7 µM
c1ccc(-c2ccc(-c3ccccn3)s2)nc1 0.736 µM
COCc1cc(C)nc2sc(C(=O)Nc3cc(C)ccc3F)c(N)c12 7.36 µM
Cc1cccc(N(CC(=O)Nc2ccc(-c3nc4ccc(C)cc4s3)cc2)S(C)(=O)=O)c1 4.14 µM
Cc1ccccc1OCC(O)Cn1nnc2ccccc21 (stereo not drawn) 7.36 µM
C/C(=N\NC(=O)c1cccc(N/N=C(\C)c2ccccc2)c1)c1ccccc1 14.7 µM
CC(=O)c1sc(NC(=O)c2ccccc2F)nc1-c1ccccc1 3.29 µM
CCOC(=O)CSc1nc2cc(OCC)ccc2cc1C#N 4.65 µM
CCOC(=O)c1sc(-c2ccc(OC)cc2)cc1N 0.927 µM
CCc1ccc(NC(=O)c2ccccc2SC)cc1 7.36 µM
O=C(O)c1cc(N/N=C/c2ccc(OCc3ccccc3)cc2)ccc1Cl 1.17 µM
COc1ccc2nc(NC(=O)c3ccc(Br)s3)sc2c1 1.17 µM
COc1ccc2nc3oc(C(=O)N4CCCCC4)cc3cc2c1 1.04 µM
O=C(c1cc(-c2cccc(Cl)c2)on1)N1CCCC1 3.69 µM
c1ccc(SCc2nc3ccccc3s2)nc1 3.69 µM
Cc1ccc(-c2nc3ccccc3s2)cc1NC(=S)NC(=O)/C=C/c1ccco1 10.4 µM
N/C(=N\NC(=O)Nc1ccccc1)c1ccccn1 2.61 µM
c1ccc2c(SCc3cn4ccccc4n3)nncc2c1 14.7 µM
CCCCOc1ccc2c(c1)C(=O)c1cc(O)ccc1-2 5.85 µM
COCCn1c(SCc2nc3ccccc3s2)nc2ccccc21 8.26 µM
Fc1cccc(NCc2ccccc2-c2nnc(-c3ccccc3Cl)o2)c1 1.04 µM
C/C(=N\NC(=O)c1nn(C)c(C)c1Br)c1cccc(NC(=O)c2ccc(F)cc2)c1 1.85 µM
Brc1ccc(-c2nnc(Cc3ccccc3)o2)cc1 13.1 µM
COc1ccccc1/C=N/Nc1nncc2ccccc12 4.65 µM
COC(=O)c1c(-c2cccs2)csc1NC(=O)c1cccc(Cl)c1 0.656 µM
COc1cc(SC)ccc1C(=O)Nc1ccc(C)cc1C 1.85 µM
COc1ccc(C(=O)NC2=Nc3ccccc3N=C(C)C2c2ccccc2)cc1 (stereo not drawn) 13.1 µM
O=S(=O)(Cc1cc(-c2ccccc2)no1)c1ccccc1 14.7 µM
COc1ccc2c(c1)OC/C(=C/c1cccs1)C2=O 5.85 µM
Nc1c(C(=O)N/N=C/c2ccccc2)cnn1-c1ccccc1 1.47 µM
Cc1ccccc1OCC(=O)N1CCCc2ccccc21 14.7 µM
CCCn1cnc2cc(NCc3cccs3)ccc21 7.36 µM
COc1ccc(/C(N)=N/OC(=O)CSc2ccccc2)cc1OC 8.26 µM
CN1CCc2c(sc(NC(=O)C3COc4ccccc4O3)c2C(N)=O)C1 (stereo not drawn) 9.27 µM
O=C(Nc1ccc2oc(-c3cccnc3)nc2c1)c1ccco1 11.7 µM
CCN(CC)CCCNc1ncnc2c1cnn2-c1ccc(C)c(C)c1 6.56 µM
CCCSc1nnc(Nc2ccccc2C)s1 5.85 µM
CCN(CC)C(=O)c1cc(-c2ccc(Cl)cc2)on1 4.65 µM
Cc1cccc(-n2ncc3c(NCCCn4ccnc4)ncnc32)c1 10.4 µM
CC(C)(C)SCCNC(=O)/C=C/c1ccccc1 11.7 µM
CC(C)c1ccc(NC(=O)C2=NNC(=O)CC2)cc1 2.33 µM
CC(C)c1ccc(NC(=S)NN2CCOCC2)cc1 16.5 µM
Cc1cc(C)n2c(Br)c(CSc3nc4ccccc4s3)nc2n1 4.14 µM
O=C(COc1ccccc1F)N/N=C1\CCCc2ccccc21 3.29 µM
CCc1ccc(N2C(=O)Cc3c2nc(N)c(C#N)c3N)cc1 16.5 µM
Cc1ccsc1C(=O)NNC(=O)C1C2C=CC(C2)C1C(=O)O (stereo not drawn) 0.826 µM
Cc1cccc(N/N=C/c2ccccc2O)c1 10.4 µM
Cc1ccccc1NC(=O)c1ccc2[nH]c(C)c(C)c2c1 1.31 µM
COC(=O)c1sccc1N/N=C/c1cccc(Oc2ccccc2)c1 1.85 µM
C/C(=C\C(=O)c1ccc(C)cc1)Nc1cccc(O)c1 3.29 µM
Cc1sc(NC(=O)c2ccccc2F)c(CN2CCCCC2C)c1C (stereo not drawn) 2.07 µM
Cc1cccc(C)c1NC(=O)/C(C#N)=C/c1ccc(-c2ccc(C(=O)O)cc2)o1 2.07 µM
CC12CN3CCN(CC(C3)/C1=N\NC(=O)c1ccccc1N)C2 10.4 µM
CCN(CC)S(=O)(=O)c1cc(C(=O)Oc2cccc(-c3cnc4ccccc4n3)c2)ccc1Br 1.85 µM
COc1ccc(-c2nnc(-c3ccc(F)cc3)o2)cc1 1.04 µM
CCC(=O)Nc1ccc2oc(-c3cccnc3)nc2c1 8.26 µM
COc1cnn(-c2ccc(Br)cc2)c(=O)c1SCc1ccccc1 13.1 µM
O=C(NCCN1CCOCC1)c1cc(-c2ccccc2)on1 18.5 µM
CCn1cnc2cc(NCc3ccc(Cl)cc3)ccc21 3.69 µM
O=C(O)c1cc(N/N=C/c2cccs2)ccc1Cl 1.85 µM
Cc1cccc2nc(COc3ccc4ccccc4c3Br)cn12 2.07 µM
Cc1oc(C(C)(C)C)cc1C(=O)Nc1ccc(C(=O)O)cc1 8.26 µM
Nc1ccc(-c2nnc(-c3ccc(N)cc3)o2)cc1 3.29 µM
Clc1ccc2oc(-c3ccccc3)cc(=NCCCN3CCOCC3)c2c1 4.14 µM
Cc1nn(CC(=O)Nc2ccccc2C(F)(F)F)c(=O)c2cccn12 16.5 µM
COc1cc(/C=N/O)ccc1OCc1ccccc1Cl 2.93 µM
Cc1ccc2nc(/C(C#N)=C/c3ccc(-c4ccc(C(=O)OC(C)C)cc4)o3)[nH]c2c1 4.14 µM
Cc1cc2nc(N)sc2cc1[N+](=O)[O-] 14.7 µM
Cc1cccc2sc(NC(=O)C3CCCO3)nc12 (stereo not drawn) 13.1 µM
Cc1ccc(Cl)c(OCC(=O)N2CCc3ccccc3C2)c1 14.7 µM
COc1ccc(/C=N/Nc2nncc3ccccc23)c(OC)c1 5.85 µM
Cc1ccc2oc(-c3ccc(C)c(NC(=O)/C=C/c4ccc(Cl)cc4)c3)nc2c1 3.69 µM
O=c1c2ccccc2nnn1COc1cccc2ccccc12 14.7 µM
CCOC(=O)/C=C(\C)N1N=C(c2ccccc2)CC1c1ccccc1 (stereo not drawn) 2.33 µM
COc1cc(Cl)ccc1OCc1cc(C(=O)N(C)CCc2cnn(C)c2)no1 5.85 µM
Cc1ccc(-c2onc3ccc(C(=O)O)cc23)cc1 1.17 µM
COc1cc(Cl)ccc1OCc1cc(C(=O)N2C[C@H]3CC[C@H]2C3)no1 5.21 µM
CC(=O)c1cccc(OCc2cc(C(=O)N3C[C@H]4CC[C@H]3C4)no2)c1 5.21 µM
COc1ccccc1OCC(=O)Nc1ccc2c(c1)OCO2 18.5 µM
Cc1ccc(N/C=C2/Sc3ccccc3NC2=O)cc1 4.14 µM
